Assay results taken from PubChem BioAssay (NCATS).
Results filed as inconclusive are left out. Active and inactive are the calls of the source. Calls come from the whole dose curve; as a rule, active = well fitted curve in the direction sought with a large enough effect; inconclusive = small, poorly fitted or top-dose-only effect, or another doubt; inactive = no such curve, though single readings can be large; an effect the other way counts as inactive or inconclusive.

Columns and labels:
[1] = target: Glutathione peroxidase 1 (Homo sapiens) (UniProt P07203); assay: Primary qHTS Assay for Inhibitors of Recombinant Selenoprotein Glutathione Peroxidase 1 (GPX1) (AID 1845191); note: nearly all actives have a fitted effect of over 65% in size; for activity, negative = inhibition: % is set by controls: 0 for no effect and ±100 for the full control effect
Outline: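 GPX1 10 nM, GR 100 nM, GSH 1 mM, NADPH 0.5 mM, CHP 0.5 mM (final). 30-min cpd preincubation, RT. Ex340/Em450 read t=0, t=15 min.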

[2] = target: Luciferin 4-monooxygenase (Photinus pyralis) (UniProt P08659); assay: Primary firefly luciferase (FLuc) qHTS assay for identification of artifact compounds. (AID 1845220); note: nearly all actives have a fitted effect of over 60% in size
Outline: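 qHTS, 15 min compound preincubation with substrate (10 uM luciferin, 10 uM ATP) at RT, then 10 nM FLuc; 5 min; luminescence; % inhibition vs no-enzyme/DMSO controls, 4-parameter Hill fit.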

[3] = Primary fluorescence-based thiol-reactive (MSTI) qHTS assay for identification of artifact compounds. (AID 1845221);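 note: series mostly up to about 54 µM; thiol-reactive compounds lower the probe fluorescence signal; nearly all actives have a fitted effect of over 65% in size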
Outline: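 A multi-concentration qHTS design tested compounds against 4 uM MSTI, pH 7.4 phosphate-buffered saline. Plates were protected from light for 1 h at room temperature before imaging fluorescence.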

[4] = tested on: Nanoluciferase (engineered Oplophorus gracilirostris luciferase); assay: Primary Nanoluciferase (NLuc) qHTS assay for identification of artifact compounds. (AID 1845222); note: series mostly up to about 54 µM
Outline: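 Luminescence read-out of secreted NLuc in S16 cell conditioned medium (1:55); compounds tested with 15 min RT preincubation, then Nano-Glo substrate 1:100, 5 min. % inhibition vs no-enzyme and DMSO controls, 4-parameter Hill fit.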

[5] = target: Phospholipid hydroperoxide glutathione peroxidase GPX4 (Homo sapiens) (UniProt P36969); assay: Primary qHTS Assay for Inhibitors of Recombinant Selenoprotein Glutathione Peroxidase 4 (GPX4) (AID 1845192); note: nearly all actives have a fitted effect of over 65% in size; note: potency is the fitted concentration of half-maximal effect
Outline: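 qHTS, GR-coupled: GPX4 200 nM + cpd 30 min RT → GSH 1 mM, NADPH 0.5 mM, GR 100 nM → CHP 0.5 mM start; fluor 340/450 at t0 and t15 min; no-enzyme wells as control.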

Chain of Glutathione peroxidase 1 (Homo sapiens) (P07203 whole entry, looked up): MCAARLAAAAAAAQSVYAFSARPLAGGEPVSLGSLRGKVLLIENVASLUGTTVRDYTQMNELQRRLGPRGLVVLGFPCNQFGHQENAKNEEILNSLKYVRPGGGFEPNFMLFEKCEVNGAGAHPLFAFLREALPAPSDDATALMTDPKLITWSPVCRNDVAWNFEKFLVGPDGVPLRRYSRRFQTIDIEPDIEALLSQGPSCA
Chain of Phospholipid hydroperoxide glutathione peroxidase GPX4 (Homo sapiens) (P36969 whole entry, looked up): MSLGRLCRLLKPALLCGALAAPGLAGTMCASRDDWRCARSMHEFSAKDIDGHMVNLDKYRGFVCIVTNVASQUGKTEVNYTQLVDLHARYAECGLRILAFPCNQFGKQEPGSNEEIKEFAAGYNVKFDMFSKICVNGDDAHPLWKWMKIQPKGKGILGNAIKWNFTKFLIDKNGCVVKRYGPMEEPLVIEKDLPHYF

OC1(c2ccc(Cl)cc2)c2ccccc2C2=NCCN21 (stereo not given)
inactive: Potency [1] | Potency [2] | Potency [3] | outcome [4]

CN1C(=O)c2ccccc2NC(=O)[C@]12O[C@@H]2c1ccccc1
inactive: Potency [1] | Potency [5] | Potency [2] | outcome [4]

CN(C(=O)Cc1ccccc1)C(CN1CCCC1)c1ccccc1 (stereo not given)
inactive: Potency [5] | Potency [2] | Potency [3] | outcome [4]

CC(C)[C@@H](CN1CC[C@@](C)(c2cccc(O)c2)[C@@H](C)C1)NC(=O)[C@H]1Cc2ccc(O)cc2CN1
inactive: Potency [1] | Potency [2] | Potency [3] | outcome [4]

COC1CC(OC2CCC3(C=O)C(CCC4C3CCC3(C)C(C5=CC(=O)OC5)CCC43O)C2)OC(C)C1OC1OC(CO)C(O)C(O)C1O (stereo not given)
inactive: Potency [1] | Potency [5] | Potency [2] | Potency [3] | outcome [4]

O=C(N1CCOCC1)N1CCN(c2ccc(Cl)cc2)CC1
inactive: Potency [1] | Potency [5] | Potency [2] | Potency [3] | outcome [4]

COc1cc2c(cc1OC)[C@@]13CCN4CC5=CCO[C@H]6CC(=O)N2[C@H]1[C@H]6[C@H]5C[C@H]43
inactive: Potency [1] | Potency [2] | Potency [3] | outcome [4]

CC(=O)OC12C(O)C(C)C3(O)C4C=C(C)C(=O)C4CC(CO)=CC3C1C2(C)C (stereo not given)
inactive: Potency [1] | Potency [2] | Potency [3] | outcome [4]

CC[C@H]1CN2CC[C@H]1C[C@@H]2[C@@H](O)c1ccnc2ccc(OC)cc12
inactive: Potency [1] | Potency [2] | Potency [3] | outcome [4]

COC(=O)N1CCN(C(=O)Cc2ccc(Cl)c(Cl)c2)[C@@H](CN2CCCC2)C1
inactive: Potency [5] | Potency [2] | Potency [3] | outcome [4]

CCCN1CCO[C@H]2c3cc(O)ccc3OC[C@@H]21
inactive: Potency [1] | Potency [2] | Potency [3] | outcome [4]

COC1CC(OC2CCC3(C)C(CCC4C3CCC3(C)C(C5=CC(=O)OC5)C(OC(C)=O)CC43O)C2)OC(C)C1OC1OC(CO)C(O)C(O)C1O (stereo not given)
inactive: Potency [1] | Potency [5] | Potency [2] | outcome [4]

C/C=C(\C)C(=O)O[C@H]1[C@H](OC(C)=O)[C@]2(CO)[C@H](O)[C@H](O)[C@]3(C)C(=CCC4[C@@]5(C)CC[C@H](O[C@@H]6O[C@H](C(=O)O)[C@@H](O)[C@H](O[C@@H]7OC[C@H](O)[C@H](O[C@@H]8OC[C@H](O)[C@H](O)[C@H]8O)[C@H]7O)[C@H]6O[C@@H]6O[C@H](CO)[C@@H](O)[C@H](O)[C@H]6O)C(C)(C)C5CC[C@]43C)[C@@H]2CC1(C)C (stereo not given in full)
inactive: outcome [1] inactive [at 9.52 µM] | outcome [2] inactive [at 11.6 µM] | activity change, negative = thiol reactive [3] 214% [at 11.5 µM] | activity, negative = inhibition [4] 2.49% [at 11.6 µM]

CC1=CC2/C=C(\C)CCC(O)C3OC(C)(C)OC3CC(=O)OC23C(=O)NC(CC(C)C)C3C1C (stereo not given)
inactive: Potency [1] | Potency [5] | Potency [2] | outcome [4]

CCC1NC(=O)C2C(Cl)C(Cl)CN2C(=O)C(C(C)O)NC(=O)CC(c2ccccc2)NC(=O)C(CO)NC1=O (stereo not given)
inactive: Potency [1] | Potency [2] | outcome [4]

Cc1c(Cl)cccc1S(=O)(=O)Nc1nc(CC(=O)N2CCN(C)CC2)cs1
inactive: Potency [1] | Potency [2] | Potency [3]

CC(C)(O)[C@H]1O[C@H]2CC[C@@]3(C)[C@@](O)(CC[C@H]4Cc5c([nH]c6ccccc56)[C@@]43C)C2=CC1=O
inactive: Potency [1] | Potency [5] | Potency [2] | outcome [4]

Cc1ccccc1-n1c(CF)nc2ccc(N)cc2c1=O
active: Potency [5] 17.8 µM

COC(=O)C1(C)CCC(O)C2(C)c3cc(O)c(C(C)C)cc3C(O)C(OC(C)=O)C12 (stereo not given)
inactive: Potency [1] | Potency [5] | Potency [2] | outcome [4]

C[C@H]1O[C@@H](O[C@H]2C[C@@H](O)[C@]3(CO)C4C(CC[C@]3(O)C2)[C@@]2(O)CC[C@H](C3=CC(=O)OC3)[C@@]2(C)C[C@H]4O)[C@@H](O)[C@@H](O)[C@H]1O (stereo not given in full)
inactive: Potency [5] | Potency [2] | Potency [3] | outcome [4]

CO[C@@H]1[C@H](O)[C@@H](O[C@@H]2C[C@H]3CC[C@@H]4C(CC[C@]5(C)[C@@H](C6=CC(=O)OC6)CC[C@]45O)[C@@]3(C)[C@H](O)C2)O[C@H](C)[C@@H]1O[C@@H]1O[C@H](CO)[C@@H](O)[C@H](O)[C@H]1O (stereo not given in full)
inactive: Potency [1] | Potency [5] | Potency [2] | Potency [3] | outcome [4]

COc1cc(C(=O)O[C@H]2[C@@H]3C=CO[C@@H](O[C@@H]4O[C@H](CO)[C@@H](O)[C@H](O)[C@H]4O)[C@@H]3[C@@]3(CO)O[C@@H]23)ccc1O
inactive: Potency [1] | Potency [5] | Potency [2] | outcome [4]

Cc1cn(C[C@H](N)C(=O)O)c(=O)n(Cc2cc(-c3ccccc3)sc2C(=O)O)c1=O
inactive: Potency [5] | Potency [2] | Potency [3] | outcome [4]
